Screens deposited in PubChem by several laboratories.
TIM10 inh – inhibits growth of TIM10 yeast strain. S. cerevisiae TIM10 strain growth, BacTiter-Glo luminescence, 24 h. actives 1.4% (n = 330,000). AID 463195. inhibition, % at 10 µM;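 active means inhibition of 40% or more at the single tested concentration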;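 further: wild-type TIM10 isogenic control strain grown at permissive 25 °C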
PfHsp90 set2 – growth inhibition of yeast expressing Plasmodium Hsp90; S. cerevisiae expressing PfHsp90, BacTiter-Glo ATP, 48 h; yeast lacking PDR1 and PDR3 efflux regulators; inhibition, % at 9.4 µM; actives 0.32% (n = 310,000);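 active means every replicate shows inhibition above about 80%, whatever the replicate mean, limit read from the data; inconclusive means mean inhibition reaches the set limit but some replicate falls short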
tim10-1 inh – tim10-1 yeast growth inhibition | actives 2.2% (n = 330,000) | AID 463190 | S. cerevisiae tim10-1 ts strain growth, BacTiter-Glo, 24 h | inhibition, % at 20 µM;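 active means inhibition of at least 40%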;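 further: mutant grown at 25 °C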
tim23-1 inh – growth inhibitors of tim23-1 mutant yeast; actives 1.3% (n = 330,000); inhibition, % at 20 µM; AID 463212; S. cerevisiae tim23-1 growth, BacTiter-Glo luminescence, 24 h;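 active means growth inhibition of the mutant yeast at or above 50%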;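 further: temperature-sensitive mutant grown at 25 °C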
SKKanGAS inh – inhibitors of SKKanGAS S. pyogenes growth in kanamycin (SK-promoter or general growth effect); BacTiter-Glo, 6 h; inhibition, % at 7.5 µM; actives 1.3% (n = 300,000); AID 1662;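 active means mean replicate score, as percent of positive control median, at least 50; inconclusive means mean below 50 but one replicate at or above 50; inactive means mean and every replicate below 50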;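 further: strain carries kanamycin resistance gene driven by streptokinase promoter and grows in 40 µg/ml kanamycin; loss of luminescence reflects streptokinase promoter inhibition or plain growth inhibition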
V-ATPase pHluor – regulators of yeast V-ATPase proton transport. S. cerevisiae, pHLuorin cytosolic pH fluorescence. response, % at 10 µM. actives 0.37% (n = 350,000). AID 504577; in the data active means response mostly above about 7.3%, no sharp cut-off; inactive means mostly below about 5.4%; further: actives read high
tim10-1 conf – confirmation of tim10-1 mutant yeast growth inhibitors; shares compounds with tim10-1 inh; S. cerevisiae tim10-1 ts strain growth, BacTiter-Glo, 24 h; inhibition, % at 20 µM; actives 56% (n = 7,400); AID 463213;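 active means inhibition of yeast growth at or above a set limit in either of two repeat tests at 20 µM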;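 further: tim10-1 mutant grown at permissive 25 °C to find synthetic lethal compounds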
TIM10 conf – TIM10 yeast growth inhibition, confirmed; shares compounds with TIM10 inh; S. cerevisiae tim10 strain growth, BacTiter-Glo luminescence, 24 h; inhibition, % at 10 µM; actives 63% (n = 4,600); AID 463215;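 active means inhibition of yeast growth at or above a set limit in either of two replicates at 10 µM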; further: this counterscreen used the strain with wild-type TIM10
tim23-1 conf – confirmation of tim23-1 mutant yeast growth inhibitors; inhibition, % at 20 µM; S. cerevisiae tim23-1 growth, BacTiter-Glo luminescence, 24 h; actives 83% (n = 4,400); shares compounds with tim23-1 inh; AID 463218;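 active means inhibition above about 39% in either of two replicate wells at 20 µM, limit read from the data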;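 further: temperature-sensitive tim23-1 mutant grown at 25 °C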
Each line names hits and unclear results; the compound was inactive in the other large screens (follow-up assays come after a bar, where shown); ! = not active in a repeat. The list is not random: actives were taken first. Their share in the collection is about 4.6%.

CC(NC(=O)Nc1ccc(Cl)cc1)c1ccccc1 (stereo not drawn)	none
Cc1ccc(C(C[N+](=O)[O-])c2c(C)[nH]n(-c3ccccc3)c2=O)cc1 (stereo not drawn)	tim10-1 inh 42, tim23-1 inh 75 | tim10-1 conf inactive | tim23-1 conf 61
C=C1CCc2c([nH]c3ccc(OCC(C)C)cc23)C1=O	tim10-1 inh 47.3, tim23-1 inh 58.8 | tim10-1 conf inactive | tim23-1 conf 57.0
C=C(C(=O)c1ccccc1)C(CC(=O)c1ccccc1)c1ccccc1 (stereo not drawn)	TIM10 inh 58, tim10-1 inh 59, tim23-1 inh 56 | tim10-1 conf 51 | TIM10 conf inactive | tim23-1 conf 56
COc1ncnc2c1ncn2CCCNCc1ccccn1	none (no result: TIM10 inh, PfHsp90 set2, tim10-1 inh, tim23-1 inh, SKKanGAS inh)
Cc1cc(SCC(=O)NCC2CCCO2)nc2ccccc12 (stereo not drawn)	none
Cc1ccc(/C=C2/NC(=O)N(Cc3ccccc3F)C2=O)s1	none
CC(=C/c1ccccc1)/C=N/n1c(C)n[nH]c1=S	none
N=c1ncn(Cc2ccccc2)c2nc(SCCOc3ccccc3)[nH]c12	none
O=C1CC(c2ccccc2)CC(O)=C1C=Nc1cccc(Cl)c1 (stereo not drawn)	TIM10 inh 90, PfHsp90 set2 105, tim10-1 inh 89, tim23-1 inh 85 | tim10-1 conf 79 | TIM10 conf 94 | tim23-1 conf 85
Cc1ccc2oc(C(=O)N3CCC(C(N)=O)(N4CCCCC4)CC3)c(C)c2c1	none
CC12CCC(C/C1=N/OC(=O)c1cccc([N+](=O)[O-])c1)C2(C)C (stereo not drawn)	TIM10 inh 61.8, tim10-1 inh 42.1, tim23-1 inh 69.8 | tim10-1 conf 66.4 | TIM10 conf 72.0 | tim23-1 conf 74.8
Cc1ccc(C(=O)O/N=C(\N)Cc2cccs2)cc1[N+](=O)[O-]	TIM10 inh 83, tim10-1 inh 43, tim23-1 inh 88 | tim10-1 conf 67 | TIM10 conf 85 | tim23-1 conf 83
Cc1cc(Cl)ccc1OCC(=O)Nc1ccc(CN2CCOCC2)cc1	none
NC(=O)c1ccc[n+]([C@H]2O[C@@H](COP(=O)([O-])OP(=O)(O)OC[C@H]3O[C@@H](n4cnc5c(N)ncnc54)[C@H](O)[C@@H]3O)[C@H](O)[C@@H]2O)c1	TIM10 inh 58.5, PfHsp90 set2 88.0, tim10-1 inh 77.8, tim23-1 inh 70.5 (no result: SKKanGAS inh) | tim10-1 conf 75.2 | TIM10 conf 45.0 | tim23-1 conf 78.3
COc1ccccc1C(=O)Nc1cccc2cccnc12	tim10-1 inh 48.4, tim23-1 inh 72.1 | tim10-1 conf 41.5 | tim23-1 conf 71.8
C/C(=N/O)c1ccccn1	none
S=c1[nH]nc(-c2ccco2)n1/N=C/C(Cl)=C/c1ccccc1	none
COc1ccc(N=c2ssnc2Cl)cc1	tim10-1 inh 53, tim23-1 inh 61 | tim10-1 conf 35 | tim23-1 conf 80
COc1ccc(C2N(c3ccccc3)CCN2c2ccccc2)cc1O	none
Cc1cc(C)c2sc(NC(=O)C3CC3)nc2c1	TIM10 inh 42.3, tim10-1 inh 46.6, tim23-1 inh 61.0 | tim10-1 conf 31.7 | TIM10 conf 34.3 | tim23-1 conf 64.8
COc1ccc(C(=O)Nc2ccc(NC(=O)Cc3ccccc3)cn2)cc1	none
CCOc1cc(-c2cc(-c3ccc(N)cc3)nc(N)c2C#N)ccc1O	tim10-1 inh 41, tim23-1 inh 50 | tim10-1 conf inactive | tim23-1 conf 53
Nc1c(Cl)cc2c(c1Oc1ccccc1)C(=O)c1ccccc1C2=O	TIM10 inh 54, tim10-1 inh 52, tim23-1 inh 66 | tim10-1 conf inactive | TIM10 conf 48 | tim23-1 conf 67
CCNC(=S)NNC(=O)c1cc(-c2ccc(OCC)cc2)nc2ccccc12	tim10-1 inh 86.1, tim23-1 inh 77.6 (no result: PfHsp90 set2) | tim10-1 conf 65.8 | tim23-1 conf 86.2
Cc1[nH]n(-c2ccccc2)c(=O)c1C(C[N+](=O)[O-])c1ccc(Cl)cc1 (stereo not drawn)	TIM10 inh 49, tim10-1 inh 58, tim23-1 inh 86 (no result: PfHsp90 set2) | tim10-1 conf 48 | TIM10 conf inactive | tim23-1 conf 84
CCCCCCCCCCCCCCCCn1cc[n+](C)c1	TIM10 inh 66.8!, PfHsp90 set2 129.1, tim10-1 inh 93.4, tim23-1 inh 55.5, SKKanGAS inh 113.6 | tim10-1 conf 52.7 | TIM10 conf 58.2 | tim23-1 conf 63.0
Cc1ccc(N(CCC#N)C(=O)COC(=O)c2ccccn2)cc1	none
CC1(C)CC(=NOC(=O)c2ccccc2)CC(C)(C)N1O	TIM10 inh 58, tim10-1 inh 58, tim23-1 inh 68 | tim10-1 conf 61 | TIM10 conf 70 | tim23-1 conf 78
Cc1oc(C(C)(C)C)c(CN2CCOCC2)c1C(=O)O	none
NNc1nc(-c2ccccc2)nc(-c2ccccc2)c1Br	TIM10 inh 41.5, tim10-1 inh 46.3, tim23-1 inh 56.7 | tim10-1 conf 33.3 | TIM10 conf inactive | tim23-1 conf 45.6
COc1ccc([C@H]2N[C@]3(CCCN(Cc4ccc(C)cc4)C3=O)[C@H]3C(=O)N(Cc4ccccc4)C(=O)[C@@H]23)cc1	none (no result: TIM10 inh, PfHsp90 set2, tim10-1 inh, tim23-1 inh, SKKanGAS inh)
COc1ccc(-n2c(COc3ccc(Cl)cc3)nnc2SCc2ccc(C#N)cc2)cc1	none
O=C(NC1=NCCS1)c1cc(-c2cccs2)nc2ccccc12	TIM10 inh 46, tim10-1 inh 48, tim23-1 inh 50 | tim10-1 conf 46 | TIM10 conf 31 | tim23-1 conf 54
Cc1ccc(C)c2sc(NC(=O)C3CC3)nc12	none
O=C(COC(=O)c1cccc(OC(F)F)c1)Nc1cccc(S(=O)(=O)N2CCCC2)c1	none (no result: SKKanGAS inh)
CC1CCC(NC(=O)COC(=O)CCC(=O)c2ccc(Cl)s2)CC1 (stereo not drawn)	none
CCOCCOCCC(C(=O)OCC)P(=O)(c1ccccc1)c1ccccc1 (stereo not drawn)	none (no result: PfHsp90 set2)
CCOc1ccc(C(C)(C)C)cc1S(=O)(=O)n1nc(C)cc1C	TIM10 inh 46.4, tim10-1 inh 45.7, tim23-1 inh 53.6 | tim10-1 conf 40.8 | TIM10 conf inactive | tim23-1 conf 50.5
COC(=O)COc1ccc(-c2ccccc2)cc1C=O	TIM10 inh 72.9, tim10-1 inh 65.9, tim23-1 inh 65.2 | tim10-1 conf 59.7 | TIM10 conf 72.9 | tim23-1 conf 83.1
O=C(CNc1cccc([N+](=O)[O-])c1)N/N=C/c1ccc([N+](=O)[O-])o1	none
COc1cccc2oc3ccc(C#Cc4ccccn4)cc3c(=O)c12	TIM10 inh 56, tim10-1 inh 41, tim23-1 inh 75 | tim10-1 conf 53 | TIM10 conf 38 | tim23-1 conf 70
